Unmarked numbers belong to inactive results. How the calls were made is not given here.
What follows are molecules tested against Pantothenate synthetase (Mycobacterium tuberculosis (strain ATCC 25618 / H37Rv)) (UniProt P9WIL5) (assay: Coupled enzyme confirmation of inhibitors against recombinant Mtb PanC (AID 375;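 further: 0% = full reaction with vehicle and 100% = no enzyme background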)). Settings: coupled enzyme assay; at 10 µM, stronger effect = higher value.
Sequence of Pantothenate synthetase (Mycobacterium tuberculosis (strain ATCC 25618 / H37Rv)) (P9WIL5 whole entry, looked up): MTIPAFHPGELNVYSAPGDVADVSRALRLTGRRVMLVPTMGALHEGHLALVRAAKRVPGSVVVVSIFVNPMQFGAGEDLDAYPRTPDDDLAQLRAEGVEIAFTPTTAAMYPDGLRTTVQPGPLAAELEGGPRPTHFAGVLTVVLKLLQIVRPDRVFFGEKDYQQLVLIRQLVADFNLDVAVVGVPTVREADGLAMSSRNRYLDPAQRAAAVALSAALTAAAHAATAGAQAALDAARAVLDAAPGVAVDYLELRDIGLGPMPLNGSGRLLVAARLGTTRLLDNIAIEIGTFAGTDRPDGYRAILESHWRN

SMILES	inhibition [%]
COC(=O)c1cc(Br)c(=O)n(CCN2CCOCC2)c1	0
Cc1cc(C)n(-c2nc3c(c(=O)[nH]c(=O)n3C)n2Cc2ccc(F)cc2)n1	0
O=C(NCc1cccnc1)C1CCCN(S(=O)(=O)c2ccc(Cl)cc2)C1 (centres undefined)	2
CC1Cc2nc(SCC(=O)N3CCCc4ccccc43)n(C)c(=O)c2S1 (centres undefined)	1
COc1ccc(C2C(C(C)=O)=C(C)N=c3s/c(=C\c4ccc5c(c4)OCO5)c(=O)n32)c(OC)c1 (centres undefined)	0
Cc1ccccc1-n1c(Cn2c(=O)sc3ccccc32)nnc1SCC(=O)N1CCCC1	8
CN=c1sc2ccccc2n1CC(O)COCc1ccco1 (centres undefined)	0
COc1ccc(-c2nc(C#N)c(NCCCN(C)C)o2)cc1OC	0
Cc1cc(C)c(NC(=O)CSc2nnc(-c3ccncc3)n2Cc2ccco2)c(C)c1	0
c1cncc(-c2nnc(SCCSc3nnc(-c4cccnc4)o3)o2)c1	0
CCOC(=O)CNC(=O)Nc1ccccc1C(=O)OC	6
c1ccc2[nH]c(-c3cscn3)nc2c1	0
CCCOc1ccc(-c2nnn(CC(=O)Nc3cccc(C(=O)OC)c3)n2)cc1	7
O=C(O)c1c[nH]c2ccc(S(=O)(=O)N3CCN(c4ccc(F)cc4)CC3)cc2c1=O	0
COC(=O)c1cc(Br)ccc1-c1ccc(/C=N/n2nnnc2N)o1	7
O=C(Nc1cc(Cl)ccc1Cl)c1noc2c1CCCC2	2
CC1CCN(S(=O)(=O)c2cn(CC(=O)N3CCN(C)CC3)c(=O)c3ccccc23)CC1	4
Cn1cnnc1Sc1nc2c(c(=O)n(C)c(=O)n2C)n1C	0
COc1cc(NC2c3ccccc3C(=O)N2c2ccc(C)cn2)cc(OC)c1OC (centres undefined)	0
Cc1cc(C(=O)Nc2ccc(S(=O)(=O)Nc3onc(C)c3C)cc2)cs1	4

SMILES	inhibition [%]
CN1CCN(c2nc3c(c(=O)[nH]c(=O)n3C)n2CCOc2ccccc2)CC1	0
O/N=C/c1ccc(OCC(O)COc2ccc(/C=N/O)cc2)cc1	0
Cc1nnc(Nc2ccccn2)c2ccccc12	0
COc1ccc2ccccc2c1CN1CCN(C)CC1	3
CCN(CC)CCOC(=O)C1(c2ccc(OC)c(OC)c2)CCCC1	12
O=c1oc(-c2ccco2)nc2ccccc12	2
COc1ccc(NC2c3ncccc3C(=O)N2Cc2ccccc2)c(OC)c1 (centres undefined)	0
Cc1onc(-c2ccccc2Cl)c1C(=O)Nc1cccnc1	5
CN(C)S(=O)(=O)c1ccc2c(c1)C(CC(=O)O)OC2=O (centres undefined)	4
Cc1cc(NC(=O)COc2cccc3cccnc23)no1	6
CCn1c(CNc2ccc(C)cc2)nnc1SCC(=O)NCc1ccccc1	0
Cc1ccccc1Cn1ccc(NC(=O)c2cnn3c(C(F)(F)F)cc(-c4ccco4)nc23)n1	5
COc1cc2c(cc1OC)C(c1ccc(C)o1)CC(=O)N2 (centres undefined)	3
CCOC(=O)CN1CC23C=CC(O2)C(C(=O)NCc2ccc(F)cc2)C3C1=O (centres undefined)	0
CCC(C)(C(=O)NC1CCCCC1)N(Cc1ccco1)C(=O)c1cnccn1 (centres undefined)	3
Cc1cc(N2C(=O)C3C4C=CC(C4)C3C2=O)ccc1Br (centres undefined)	0
COCCn1c(SCC(=O)Nc2cccc(OC)c2)nnc1-c1ccccc1	4
CCCN(C(=O)CSc1nnc(-c2ccoc2C)n1N)C1CCS(=O)(=O)C1 (centres undefined)	0
CCOC(=O)c1ccc(CNC(=O)C(Cc2c[nH]c3ccccc23)NC(C)=O)o1 (centres undefined)	3

Reference: PubChem BioAssay
